Lassa entry inh: qHTS for Inhibitors of binding or entry into cells for Lassa Virus. Lassa virus pseudotype entry inhibition, cell reporter. Potency, µM (titrated, usually from 37.9 µM), hits mostly inhibitors. hit rate 1.2% among 300,000. AID 540256, 2011; calls by dose curve; tested in HEK293 cells; note: nearly all actives have a fitted effect of over 50% in size
FMDV inh: High Throughput Screening for Foot and Mouth Disease Virus Antivirals; FMDV antiviral cell-based qHTS; Potency, µM (highest dose often 57.9 µM), usual class: inhibitors; hit rate 1.2% among 410,000; AID 1159524, 2015; calls by dose curve; tested in HEK293T cells; note: read-out not given here; nearly all actives have a fitted effect of over 45% in size
Marburg entry inh: qHTS for inhibitors of binding or entry into cells for Marburg Virus; Marburg virus pseudotyped entry inhibition, cell reporter; Potency, µM (top dose mostly 37.8 µM), hits mostly inhibitors; hit rate 1.8% among 300,000; AID 540276, 2011; calls by dose curve; tested in HEK293 cells
Sm TGR inh: qHTS Assay for the Inhibitors of Schistosoma Mansoni Peroxiredoxins; Schistosoma mansoni thioredoxin glutathione reductase (TGR), Q962Y6; purified TGR, DTNB reduction, TNB absorbance 405 nm; Potency, µM (series often up to 114 µM), usual class: inhibitors; hit rate 3% among 360,000; AID 485364, 2010; active = well fitted inhibition curve with a large enough effect; inconclusive = small, poorly fitted or top-dose-only effect; inactive = no such curve, though single readings can be large or run the other way; note: nearly all actives have a fitted effect of over 60% in size
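First, TGR (20 nM dispensed) and NADPH were mixed with compound. Second, a 15 min room-temperature incubation followed. Third, further NADPH and then DTNB were added to start the reaction. Finally, TNB absorbance was monitored kinetically.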
VACV Venus inh: qHTS for Stage-Specific Inhibitors of Vaccinia Orthopoxvirus: Venus Reporter Primary qHTS | Vaccinia virus Venus reporter expression, fluorescence | hit rate 0.46% among 330,000 | Potency, µM (highest dose often 36.5 µM), usual class: inhibitors; calls by dose curve; tested in A549 cells; note: nearly all actives have a fitted effect of over 30% in size
VACV mCherry inh: qHTS for Stage-Specific Inhibitors of Vaccinia Orthopoxvirus: mCherry Reporter Primary qHTS; hit rate 0.63% among 310,000; Vaccinia virus mCherry reporter infection, fluorescence; Potency, µM (doses to about 36.5 µM), usual class: inhibitors; AID 720579, 2013; calls by dose curve; tested in A549 cells; note: nearly all actives have a fitted effect of over 35% in size
Of the large screens only hits and unclear results are named; the others gave an inactive call. Most compounds without a hit are left out; they make up all but 5.4% or so of the library.

CCCCn1c(SCC(=O)c2ccc3c(c2)OCCO3)nnc1-c1ccoc1C	Marburg entry inh 11.2µM, Sm TGR inh inconclusive
CCOc1ccc2nc(N3CCC(C(=O)N4CCN(c5ccccn5)CC4)CC3)sc2c1	FMDV inh 14µM (no result: Lassa entry inh, VACV Venus inh, VACV mCherry inh)
COc1cc(C=O)ccc1OCCCOc1ccccc1[N+](=O)[O-]	none
C=CCOC(=O)C(C(=O)CC)[C@@H](NC(=O)OC)c1ccc(F)cc1 (stereo partly specified)	none (no result: Lassa entry inh, FMDV inh, Sm TGR inh, VACV Venus inh, VACV mCherry inh)
Cc1ccc(SC(=O)COc2ccccc2C)cc1	Sm TGR inh 11.2µM
O=P(c1ccccc1)(c1ccccc1)c1cc(Br)cc(Br)c1OCCO	Marburg entry inh 12.6µM, VACV mCherry inh inconclusive
COc1ccc(-n2nc3c(c2NC(=O)COc2ccccc2)CS(=O)(=O)C3)cc1	none (no result: Lassa entry inh, Marburg entry inh, VACV Venus inh, VACV mCherry inh)
CCS(=O)(=O)N1CCc2cc(C(=O)Nc3cccc(NC(C)=O)c3)ccc21	none
Cc1c(C(=O)NC2CCCCC2C)oc2ccccc12 (stereo unspecified)	Sm TGR inh 0.56µM
CCCN1C(=O)/C(=C/c2ccc(C)o2)NC1=S	Sm TGR inh 6.3µM (no result: Lassa entry inh, FMDV inh, Marburg entry inh, VACV Venus inh, VACV mCherry inh)
Cc1ccc(NC(=O)CSc2ncnc3ccccc23)cc1S(=O)(=O)N1CCOCC1	Lassa entry inh inconclusive, FMDV inh inconclusive, Marburg entry inh inconclusive, VACV mCherry inh inconclusive
Cc1ccccc1CS(=O)(=O)c1nnc([C@H](CC(C)C)NC(=O)OC(C)(C)C)o1	FMDV inh inconclusive, Marburg entry inh inconclusive, Sm TGR inh 2µM (no result: VACV Venus inh, VACV mCherry inh)
CCOCCCNC(=O)C(c1ccc(C)cc1)N(Cc1cccs1)C(=O)c1ccc(NC(C)=O)cc1 (stereo unspecified)	Lassa entry inh inconclusive, Marburg entry inh inconclusive
O=C(C1CCCCC1)N1CCN(S(=O)(=O)c2ccc(Br)cc2)CC1	Lassa entry inh 18µM, FMDV inh inconclusive, Marburg entry inh inconclusive (no result: VACV mCherry inh)
COc1ccccc1[C@H]1/C(=C(\O)c2ccc(C)cc2)C(=O)C(=O)N1Cc1ccco1	none (no result: Lassa entry inh, FMDV inh, Sm TGR inh, VACV Venus inh, VACV mCherry inh)
COc1cc(=O)n2c(c1C(=O)N(C)Cc1ccsc1)CCN(Cc1c(C)nc3sccn13)CC2	none (no result: Lassa entry inh, Marburg entry inh, Sm TGR inh)
COc1cc2c(cc1OC)C13CCN4CC5=CCOC6CC(=O)N2C1C6C5CC43 (stereo unspecified) (tested in a mixture with another compound)	VACV Venus inh active (no result: Lassa entry inh, Marburg entry inh)
COCCOC(=O)c1[nH]c2c(c1C)C(=O)CC(c1ccco1)C2 (stereo unspecified)	FMDV inh inconclusive, Sm TGR inh 44.7µM, VACV mCherry inh inconclusive (no result: Lassa entry inh, Marburg entry inh)
Cc1nc2ccc(NC(=O)CCS(=O)(=O)c3ccccc3)cc2s1	Marburg entry inh inconclusive (no result: VACV Venus inh, VACV mCherry inh)
Cc1cc2nc(Sc3c([N+](=O)[O-])nc(C)n3Cc3ccccc3)[nH]c2cc1C	FMDV inh 32µM, Marburg entry inh inconclusive, Sm TGR inh 18µM, VACV Venus inh inconclusive, VACV mCherry inh inconclusive
CCC(=O)NCC(c1cccs1)S(=O)(=O)c1ccc(C)cc1 (stereo unspecified)	Sm TGR inh 89.1µM (no result: Lassa entry inh, Marburg entry inh, VACV Venus inh, VACV mCherry inh)
COc1ccc(C(=O)c2cc([N+](=O)[O-])ccc2N2CCCC2)cc1	Lassa entry inh inconclusive, FMDV inh inconclusive, Marburg entry inh inconclusive, VACV Venus inh inconclusive, VACV mCherry inh inconclusive
CC(=O)Nc1ccc(S(=O)(=O)N2CCC(n3c(C(F)(F)F)nc4cccnc43)CC2)cc1	none (no result: Marburg entry inh)
O=C1c2cccc3c([N+](=O)[O-])ccc(c23)C(=O)N1Cc1cccnc1	Lassa entry inh inconclusive, Marburg entry inh inconclusive, Sm TGR inh 25µM
Cc1ccc(-c2nc3cc(NC(=O)C(C)C)ccc3o2)cc1C	Lassa entry inh inconclusive, Marburg entry inh inconclusive (no result: VACV Venus inh, VACV mCherry inh)
O=C(c1cc(-c2ccccc2Cl)on1)N1CCCC1	Lassa entry inh inconclusive, Marburg entry inh 11µM
CC(/C=N/NC(=O)c1cccnc1)=C\c1ccco1	Lassa entry inh inconclusive, Sm TGR inh 50.1µM (no result: FMDV inh)
Cc1ccccc1OCC(=O)NCC(=O)OCC(=O)c1ccc(Br)cc1	none (no result: Lassa entry inh, FMDV inh, Marburg entry inh, Sm TGR inh)
Cc1ccc(N/N=C/c2cccnc2)cc1	Lassa entry inh inconclusive, Marburg entry inh inconclusive, Sm TGR inh inconclusive
COc1cc(/C=N/N=C(\N)c2nonc2N)cc(OC)c1O	Sm TGR inh 28µM
Cc1[nH]c2ccccc2c1Cc1nnc(SCC(N)=O)o1	Sm TGR inh 45µM (no result: Lassa entry inh, Marburg entry inh)
CCOc1ccc(S(=O)(=O)Nc2cccc(OC)c2)c2cccnc12	none

Screens as filed in PubChem.
